# From PubChem BioAssay (NCI)
# Where “and” joins values, the source holds several entries; their conditions need not be identical. Equal values may be shown once. About 83,000 compounds went through this panel and 20% of them were active in at least one assay; those are over-represented in the sample as a whole.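 Growth was measured after 48 h exposure to one concentration of compound in 96-well plates. Values under 10 count as active.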 Calls of active or inactive are those of the source.
# How the values were obtained:
# Assay in all cases: NCI-60 one-dose screen, 48 h (100 = growth as untreated, 0 = no growth, -100 = all killed)
# UACC-62 melanoma = test system: UACC-62 melanoma
# HT29 colon = conditions: 10 µM unless noted
# SNB-75 CNS = conditions: 10 µM unless noted
# SNB-19 CNS = conditions: 10 µM unless noted
# U251 CNS = conditions: 10 µM unless noted
# PC-3 prostate = conditions: 10 µM unless noted
# LOX IMVI melanoma = conditions: 10 µM unless noted
# SK-MEL-2 melanoma = conditions: 10 µM unless noted
# EKVX NSCLC = conditions: 10 µM unless noted
# SK-MEL-28 melanoma = conditions: 10 µM
SMILES,growth (UACC-62 melanoma; 100 µM),growth (HT29 colon),growth (SNB-75 CNS),growth (SNB-19 CNS),growth (U251 CNS),growth (PC-3 prostate),growth (UACC-62 melanoma; 10 µM),growth (LOX IMVI melanoma),growth (SK-MEL-2 melanoma),growth (EKVX NSCLC),growth (SK-MEL-28 melanoma)
CC1CCC2(NC1)OC1CC3C4CCC5CC(OC6OC(CO)C(OC7OC(CO)C(O)C(OC8OCC(O)C(O)C8O)C7OC7OC(CO)C(O)C(O)C7O)C(O)C6O)CCC5(C)C4CCC3(C)C1C2C (configuration not stated),-77.3% (active) and -86.4% (active),,,,,,,,,,
C[C@H]1CCC/C=C/[C@@H]2C[C@H](O)C[C@H]2[C@H](O)/C=C/C(=O)O1,,-53.5% (active),-19.7% (active),38.3% (inactive),20.6% (inactive),-14.6% (active),20.9% (inactive),-69.4% (active),-21.5% (active),11.1% (inactive),
COC1CC(CC2CCC(C)C(C(C)C(=O)O)O2)OC2(OC(C)(C3CCC(C)(C4OC(C5OC(O)(CO)C(C)CC5C)CC4C)O3)CC2C)C1C (configuration not stated),,-0.662% (active),-60.6% (active),-2.87% (active),3.01% (active),5.39% (active),-98.8% (active),11.3% (inactive),-61.3% (active),19.1% (inactive),
CC1=C2C(=O)[C@H]3[C@@H](CC=C4C[C@@H](O)CC[C@@]43C)[C@@H]2CC[C@]12O[C@@H]1C[C@H](C)CN[C@H]1[C@H]2C,,82.6% (inactive),68.6% (inactive),106% (inactive),107% (inactive),,112% (inactive),96.4% (inactive),2.09% (active),94.3% (inactive),118% (inactive)
Oc1cc[c]([Hg][Cl])cc1,,100% (inactive),92.3% (inactive),100% (inactive),85.9% (inactive),99.7% (inactive),92.1% (inactive),71.3% (inactive),70.2% (inactive),,74.5% (inactive)
CC[C@](O)(C(=O)O)c1cc2n(c(=O)c1CO)Cc1cc3ccccc3nc1-2,,-31.3% (active),-33.5% (active),1.96% (active),1.58% (active),-8.14% (active),-68.6% (active),-40.9% (active),-20.9% (active),10.2% (inactive),
COc1ccccc1/C=C(/C)[N+](=O)[O-],,54.7% (inactive) and 88.8% (inactive),68.3% (inactive) and 85% (inactive),73.9% (inactive) and 107% (inactive),83% (inactive) and 98.7% (inactive),90.3% (inactive) and 84.7% (inactive),58.1% (inactive) and 103% (inactive),22.2% (inactive) and 92.2% (inactive),94.8% (inactive) and 85.9% (inactive),90.8% (inactive) and 98.4% (inactive),83.3% (inactive) and 116% (inactive)
COC1=C(C)C(=O)C2=C(C1=O)C(CO)N1C(C#N)C3CC4C(C1C2N1CCOC41)N3C (configuration not stated),,-47.7% (active),,8.12% (active),-9.96% (active),-40.2% (active),-81.2% (active),-21.2% (active),-58.4% (active),0.181% (active),
CC[n+]1c(-c2ccccc2)c2cc(N)ccc2c2ccc(N)cc21,,9.77% (active),-88.5% (active),-5.17% (active),-2.55% (active),20.9% (inactive),-81.3% (active),13.5% (inactive),-60.1% (active),1.88% (active),-42.9% (active)
CCOC(=O)C(NC(=O)C(Cc1ccc(N(CCCl)CCCl)cc1)NC(C)=O)C(C)C (configuration not stated),,67.1% (inactive),85.9% (inactive),90.6% (inactive),73.7% (inactive),67.4% (inactive),83.1% (inactive),66.1% (inactive),92.7% (inactive),97.6% (inactive),101% (inactive)
O=C1c2ccccc2C(=O)C(Cl)C1Cl (configuration not stated),,96.8% (inactive),54% (inactive),69.5% (inactive),83% (inactive),71.8% (inactive),70.9% (inactive),,111% (inactive),-79.6% (active),87.9% (inactive)
CCC(=O)OC1CCn2c1nc1c2C(=O)C(C)=C(N2CC2)C1=O (configuration not stated),,7.71% (active),-87% (active),1.12% (active),-24.2% (active),8.58% (active),-67.8% (active),-75.7% (active),-43.9% (active),8.46% (active),-42.1% (active)
CC[C@@]1(O)C(=O)OCc2c1cc1n(c2=O)Cc2cc3ccccc3nc2-1,,-31.8% (active),-41.8% (active),-0.517% (active),-31.6% (active),-22.3% (active),-49.1% (active),-62.4% (active),-20.7% (active),13.5% (inactive),
Cc1cc(N=Nc2ccccc2C)ccc1N,,103% (inactive),42.5% (inactive),69.7% (inactive),74.9% (inactive),,74% (inactive),71.5% (inactive),127% (inactive),71.9% (inactive),99.4% (inactive)
CC[C@@]1(O)C[C@H](OC2CC(N(C)C)C(O)C(C)O2)c2c(O)c3c(c(O)c2[C@H]1OC1CC(N(C)C)C(O)C(C)O1)C(=O)c1cccc(O)c1C3=O (some centres not stated),,-39% (active),-94.6% (active),5.62% (active),-21.9% (active),-61.8% (active),-63.2% (active),-36.2% (active),-54.5% (active),4.27% (active),
CN1CCN(c2ccc([N+](=O)[O-])c3no[n+]([O-])c23)CC1,,-51.8% (active),-78.2% (active),-30.5% (active),-95.6% (active),-65.9% (active),-58.8% (active),-46.2% (active),-80.5% (active),-34.4% (active),17.3% (inactive)
CCCCCCCCCCCC1CCCC(C)N1 (configuration not stated),,14.9% (inactive),82% (inactive),93.2% (inactive),59.6% (inactive),44.4% (inactive),88.2% (inactive),52.3% (inactive),-7.27% (active),91.2% (inactive),96.7% (inactive)
CC[C@@]1(O)C[C@H](OC2CC(N(C)C)C(OC3CC(O)C(OC4CCC(=O)C(C)O4)C(C)O3)C(C)O2)c2c(cc3c(c2O)C(=O)c2c(O)ccc(O)c2C3=O)[C@H]1C(=O)OC (some centres not stated),,-47.4% (active),-37.1% (active),25.7% (inactive),-38.3% (active),-24.5% (active),-72.9% (active),-68.8% (active),-40.2% (active),17.6% (inactive),
CC(=O)O[C@H]1C[C@@H]2OC3C=C(C)CCC3(C)[C@@]1(C)[C@@]21CO1 (some centres not stated),,-32.2% (active) and -30.6% (active),11.2% (inactive) and -18.3% (active),-0.212% (active) and 0.0305% (active),-8.47% (active) and -17.4% (active),-2.24% (active) and -4.21% (active),-16.6% (active) and -10.1% (active),-58.9% (active) and -21.5% (active),-72.2% (active) and -53.9% (active),-13.7% (active) and -15.6% (active),-24.3% (active) and -29.8% (active)
CC1=C(CO)C2=C(C)C3(CC3)[C@@](C)(O)C(=O)C2=C1,,-17.8% (active),-83.8% (active),11.3% (inactive),2.57% (active),-18.8% (active),-81.5% (active),22.8% (inactive),-46.8% (active),0.643% (active),
Oc1cccc2cccnc12,,51.8% (inactive) and 106% (inactive),101% (inactive) and 106% (inactive) and 89.6% (inactive),95.1% (inactive) and 108% (inactive) and 102% (inactive),72.3% (inactive) and 99.1% (inactive) and 106% (inactive),86.9% (inactive) and 97.3% (inactive) and 92.3% (inactive),97.2% (inactive) and 94.1% (inactive),71.9% (inactive) and 99.1% (inactive) and 107% (inactive),99% (inactive) and 102% (inactive) and 101% (inactive),93% (inactive) and 110% (inactive) and 103% (inactive),97.2% (inactive) and 107% (inactive) and 106% (inactive)
CCC1(O)CC(OC2CC(N(C)C)C(OC3CC4OC5CC(=O)C(C)OC5OC4C(C)O3)C(C)O2)c2c(cc3c(c2O)C(=O)c2c(O)ccc(O)c2C3=O)C1C(=O)OC (configuration not stated),,-36.4% (active),-98% (active),0.801% (active),-18.4% (active),-63.5% (active),-72.5% (active),-22.7% (active),-54.8% (active),1.67% (active),
